This passage reports composite z-score results from PubChem BioAssay.

Sequence of Follistatin (Homo sapiens) (P19883 whole entry, looked up): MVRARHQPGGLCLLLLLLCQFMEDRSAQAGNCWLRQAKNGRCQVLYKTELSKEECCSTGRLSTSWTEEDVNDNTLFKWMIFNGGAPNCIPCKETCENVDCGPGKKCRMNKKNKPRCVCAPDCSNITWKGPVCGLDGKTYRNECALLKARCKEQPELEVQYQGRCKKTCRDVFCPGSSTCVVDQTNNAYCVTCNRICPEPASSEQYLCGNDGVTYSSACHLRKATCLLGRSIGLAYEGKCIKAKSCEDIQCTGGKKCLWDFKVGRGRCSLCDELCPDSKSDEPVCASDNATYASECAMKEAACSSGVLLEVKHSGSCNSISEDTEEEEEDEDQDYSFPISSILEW

This assay concerns the target Follistatin (Homo sapiens) (UniProt P19883). Nature of the assay: FST protein binding to printed compounds – biochemical, small-molecule microarray, 635/667 nm fluorescence, primary screen (AID 1132). The following applies: 635 nm fluorescence, higher = more signal.
`CC(C)NC(=O)[C@@H]1c2ccccc2C(=O)N(Cc2cc(C(F)(F)F)cc(C(F)(F)F)c2)[C@H]1c1ccc(CO)cc1` showed a composite z-score of 1.

The compound `O=C(CS)NCCCCCNC(=O)[C@@H]1C[C@@H]2C(=O)N3CCC[C@H]3C(=O)N2[C@@H]1c1ccc(O)cc1` had a composite z-score of 1.26.

In turn, `CCCCC=C[C@@H](NC(=O)CCc1ccccc1)c1ccccc1` yielded a composite z-score of 0.361.

As to `COCCOC(=O)N1C(=O)[C@@]2(c3cc(C#Cc4ccc(OC)cc4)ccc31)[C@H](C(=O)N1CCc3cc(OC)c(OC)cc3C1)[C@H]1C(=O)O[C@H](c3ccccc3)[C@H](c3ccccc3)N1[C@@H]2c1ccc(OCCO)cc1`, the composite z-score came out at 1.19.

`OCc1ccc(-c2cc[n+](Cc3cccc(OC(F)(F)F)c3)cc2)cc1` yielded a composite z-score of 1.45.

Take `O=C(Nc1cc(Br)ccc1C(=O)NCc1cccc(O)c1)c1ccccc1`: the composite z-score came out at 0.0635.

The compound `COC(=O)c1ccc(OC)c(/C=C\CC(CCc2ccccc2)OC(C)=O)c1` (stereo unspecified) came in with a composite z-score of 0.457.

In the case of `O=C1C[C@@](C(=O)O)(c2ccc([N+](=O)[O-])cc2)[C@@H](c2ccc(CO)cc2)N1CC12CC3CC(CC(C3)C1)C2`, the composite z-score was 0.563.

For the compound `CO[C@H]1O[C@H](CO)[C@@H](OC(=O)Nc2cccc(F)c2)[C@H](OC(=O)Nc2ccc3c(c2)OCO3)[C@H]1OC(=O)Nc1ccc2c(c1)OCO2`, the composite z-score came out at 1.32.

As for `COc1ccc([Si](C)(C)[C@H]2[C@H](CCO)O[C@@]3(C(=O)N(Cc4cccc(N5CCOC5=O)c4)c4ccccc43)[C@@H]2C)cc1`, the composite z-score was 0.433.

Take `COC(=O)C(CC#Cc1ccc2c(c1)[C@]1(C(=O)N2)[C@H](c2ccccc2OCCO)N2[C@H](c3ccccc3)[C@H](c3ccccc3)OC(=O)[C@H]2[C@@H]1C(=O)Nc1nc2ccccc2s1)C(=O)OC`: the composite z-score was 1.11.
